Source: PubChem
Only some compounds are listed: those with a hit (about 8% of all), similar ones and a draw of the others.
Lassa entry: blocks Lassa virus binding or cell entry; Lassa virus pseudotyped entry inhibition, cell-based qHTS; Potency, µM (titrated, usually from 49.2 µM), for inactives: top-dose activity change, negative = inhibition, hits mostly inhibitors; hit rate 4.1% among 18,000; AID 720533
Marburg entry: blocks Marburg virus binding or cell entry; Marburg virus pseudotype entry/binding inhibition, cell-based; Potency, µM (highest dose often 49.2 µM), for inactives: at the top dose activity change, negative = inhibition, most hits filed as inhibitors; hit rate 6.5% among 18,000; AID 720532
* marks the source's active call; other numbers are inactive results; ? = inconclusive; . = not tested or not shown; ! = not active in a repeat; [ ] = another dose, or the depositor's remark. The call rests on the fitted dose curve; tested in HEK293 cells. On the % scale 0 is the no-effect control and ±100 the full control effect; potency means the concentration at half of the fitted maximal effect.

SMILES	Lassa entry	Marburg entry
C[C@@]12C(=O)OC(=O)[C@@]1(C)[C@@H]1CC[C@@H]2O1	-13%	4%
CCC(=O)N1C2=C(c3ccccc3[C@@H]1CC(=O)Nc1ccc3ccccc3c1)[C@H]1C(=O)N(c3ccccc3)C(=O)[C@@H]1[C@H](C)C2	14%[8.59 µM]	?
Cn1cnc2c(F)c(Nc3ccc(Br)cc3Cl)c(C(=O)NOCCO)cc21	9%	8%
COC(=O)N[C@H](C(C(=O)OC)=C(C)NCc1ccccc1)c1cccs1	.	8%[8.59 µM]
CCOC(=O)[C@@]1([C@@H](NC(=O)OC)c2cccc(F)c2)CCCC1=O	1%[8.59 µM]	-13%[8.59 µM]
COC[C@@H](OC(C)=O)[C@H]1OCc2ccccc2[C@H]1C=Cc1ccccc1	-4%[8.59 µM]	1%[8.59 µM]
COCC=CC1=CC2=CC(=O)C(C)(OC(=O)c3cnc4ccccc4n3)C(=O)C2=CN1Cc1ccc(OC)cc1 (centres undefined)	11%[8.59 µM]	-2%[8.59 µM]
CC(C)NC[C@H](O)COc1cccc2ccccc12	-7%	16µM*!
O=C(OCc1cn([C@H]2C[C@H](c3ccccc3)N(C(=O)C3CCCCC3)C[C@H]2O)nn1)c1ccccc1	8%	17%
CC(=O)[C@@]1(O)[C@H](O)CC2C3CCC4CC(O)CC[C@]4(C)C3CC[C@@]21C (some centres undefined)	-3%	24%
COC(=O)C1=C(C)NC(C)=C(C(=O)OCCN2CCN(C(c3ccccc3)c3ccccc3)CC2)C1c1cccc([N+](=O)[O-])c1 (centres undefined)	22µM*	13µM*
CCCCC1C(=O)N(c2ccccc2)N(c2ccc(O)cc2)C1=O (centres undefined)	?	48%[17.8 µM]
COc1cc([C@@H]2c3cc4c(cc3[C@@H](O[C@@H]3O[C@@H]5CO[C@@H](C)O[C@H]5[C@H](O)[C@H]3O)[C@H]3COC(=O)[C@H]23)OCO4)cc(OC)c1O	1.1µM*	?
CC=Cc1cc2ccccc2c2c(C(=O)OC)c(C(=O)OC)c(C(=O)OC)n12	-2%[8.59 µM]	?
CC12C(=O)OC(=O)C1(C)C1CCC2O1 (centres undefined)	2.8µM*	3.5µM*
CC=Cc1cc2ccccc2c2c(C(=O)OC)c(C(=O)OC)c(C(=O)OC(C)(C)C)n12	-15%[8.59 µM]	?
CN(C(Cc1ccc(OS(=O)(=O)c2cccc3cnccc23)cc1)C(=O)N1CCN(c2ccccc2)CC1)S(=O)(=O)c1cccc2cnccc12 (centres undefined)	10µM*	?
c1nc(NC2CCNCC2)c2cc(-c3ccc4c(c3)OCO4)ccc2n1	-5%	?
CC[C@H]1OC(c2ccccc2)[C@H](C)[C@H]2O[C@@H]2[C@@H]1C(=O)OC (some centres undefined)	-12%[8.59 µM]	-5%[8.59 µM]
OC(CCN1CCCC1)(c1ccccc1)C1CCCCC1 (centres undefined)	-20%	16µM*
COCC=CC1=CC2=CC(=O)C(C)(OC(=O)c3cnc4ccccc4n3)C(=O)C2=CN1CCCCO (centres undefined)	6%[8.59 µM]	46%[8.59 µM]
CN1CCC(OC(=O)C(Oc2ccc(Cl)cc2)Oc2ccc(Cl)cc2)CC1	-26%	6%
Nc1ncnc2nc[nH]c12	7%	17%
COc1ccc(COc2cc(-c3cccc(OC)c3)nc3ccc(NC(C)=O)cc23)cc1	-14%	11%
COc1ccc(C(CCN2CCOCC2)c2c(OC)cc(OC)c3c(-c4ccccc4)cc(=O)oc23)cc1 (centres undefined)	?	22µM*
SMILES	Lassa entry	Marburg entry
Cc1c(-c2ccc(O)cc2)nn(-c2ccc(O)cc2)c1-c1ccc(OCCN2CCCCC2)cc1	32µM*	4µM*
C=C(C)C(=O)OC[C@@H]1CN2[C@H](c3ccc(Br)cc3)[C@H](C)CC[C@H]2C(=O)O1	11%[8.59 µM]	46%[8.59 µM]
C=COC[C@H]1CN2[C@H](c3ccc(Br)cc3)[C@H](C)CC[C@H]2C(=O)O1	1%[8.59 µM]	-1%[8.59 µM]
O=C(C1CCCCC1)N1C[C@H](O)[C@H](n2cc(C3CC3)nn2)C[C@@H]1c1ccc(Cl)cc1	-19%	-36%
C[C@@H]1COc2cc(Br)ccc2S(=O)(=O)N1	23%	-24%
C[C@@H]1O[C@@H](O[C@H]2C[C@@H](O)[C@]3(CO)[C@H]4[C@H](O)C[C@]5(C)[C@@H](C6=CC(=O)OC6)CC[C@]5(O)[C@@H]4CC[C@]3(O)C2)[C@H](O)[C@H](O)[C@H]1O	0.032µM*	?
CC(=O)OC[C@H]1O[C@H](CCON=C(C)CCN2CCCc3nc(C)c(C)cc32)C=C[C@H]1OC(C)=O	-19%[8.59 µM]	-28%[8.59 µM]
CC(=O)[C@H](CC(C)C)NC(=O)[C@@H](CC(C)C)NC(=O)[C@H](CC(C)C)NC(=O)OCc1ccccc1	0.32µM*	-87%
COC(=O)[C@@]1(O)C[C@@H]2O[C@@]1(C)n1c3ccccc3c3c4c(c5c6ccccc6n2c5c31)C(=O)NC4	-20%	14µM*
O=C(OCc1cn([C@@H]2C[C@H](c3ccccc3)N(CC3CCCCC3)C[C@@H]2O)nn1)c1ccccc1	-21%	-29%
COc1cccc([C@@H]2Oc3ccc(OC)cc3C(=O)[C@@H]2O)c1	92%[8.59 µM]	-11%[8.59 µM]
COc1cccc([C@@H]2Oc3ccc(Br)cc3C[C@@H]2OC(=O)Nc2cc(OC)c(OC)c(OC)c2)c1	21%[8.59 µM]	-5%[8.59 µM]
COc1ccc(CCN(C)CCCC(C#N)(c2cc(OC)c(OC)c(OC)c2)C(C)C)cc1OC (centres undefined)	-10%	32µM*
COCC(C)NCc1cc2ccc(OC)cc2nc1N1CCN(c2ccc(F)cc2)CC1 (centres undefined)	?	11µM*
COC(=O)C1=C(C)NC(C)=C(C(=O)OC(C)(C)CN(C)CCC(c2ccccc2)c2ccccc2)C1c1cccc([N+](=O)[O-])c1 (centres undefined)	13µM*	?
CCN(CC)CCO[C@H]1CC[C@@]2(C)C(=CC[C@@H]3[C@H]2CC[C@]2(C)C(=O)CC[C@H]32)C1	-23%	13µM*
CS(=O)(=O)CCNCc1cc(-c2cc3c(Nc4ccc(OCc5cccc(F)c5)c(Cl)c4)ncnc3s2)cs1	-69%	?
Nc1c(N=Nc2ccc(-c3ccc(N=Nc4cc(S(=O)(=O)O)c5ccccc5c4N)cc3)cc2)cc(S(=O)(=O)O)c2ccccc12	0%	13µM*
COCCOC(=O)C1=C(C)NC(C)=C(C(=O)OC(C)C)[C@@H]1c1cccc([N+](=O)[O-])c1	-23%	-26%
C=CCN1CCC2(C)c3cc(O)ccc3CC1C2C (centres undefined)	1%	?
CC(=O)OC[C@H]1O[C@@H](ON=C2C[C@@H](O)[C@@H](O)[C@@H]3[C@H]4C(=O)N(C5CCCCC5)C(=O)[C@@H]4CC[C@@H]23)[C@H](OC(C)=O)[C@@H](OC(C)=O)[C@H]1OC(C)=O	-1%[8.59 µM]	-25%[8.59 µM]
COc1cccc(C(=O)N(Cc2cc3ccc(C)cc3nc2N(C)C)C2CC2)c1OC	5µM*	4µM*
CNC(=O)Oc1ccc2c(c1)[C@]1(C)CCN(C)[C@@H]1N2C	-27%	-14%
CCCCN1CC(COc2ccccc2)Oc2cc(Br)ccc2S1(=O)=O (centres undefined)	-19%	?
